# In publication PMC7819943, “Rice protein-binding microarrays: a tool to detect cis-acting elements near promoter regions in rice”:
# The full ranking holds about 35,000 sequences; the median of “fluorescence intensity (a.u.)” is about 10,000, and the highest 2% start at about 52,000. The sample as a whole holds a higher share of the highest values than the screen did.
# Biological target: T1, OsWOX13 (Oryza sativa, UniProt Q5QMM3 1-267)
# T1 sequence: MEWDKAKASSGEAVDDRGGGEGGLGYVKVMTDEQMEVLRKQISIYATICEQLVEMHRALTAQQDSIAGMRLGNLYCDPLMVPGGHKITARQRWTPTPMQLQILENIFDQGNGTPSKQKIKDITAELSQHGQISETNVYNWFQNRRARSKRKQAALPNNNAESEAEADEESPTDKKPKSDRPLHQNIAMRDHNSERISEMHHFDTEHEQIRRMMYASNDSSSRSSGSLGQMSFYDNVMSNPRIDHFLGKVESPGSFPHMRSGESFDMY
# Test: protein-binding microarray (RPBM); PBS, 2% BSA, 51.3 ng/ul salmon testes DNA, 50 uM zinc acetate, 200 nM TF, 25 C, 1 h; high values mean tight binding
# Settings: protein: recombinant; tags: N-terminal polyhistidine and DsRed monomer fusion (pET32a); label: CyDye5-dUTP incorporated in the synthesized complementary strand; 3' TTTTT single-stranded linker to array surface; dsDNA, one strand shown
# Outline: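 Transcription factors were each fused at the N-terminus to a polyhistidine tag plus DsRed and expressed in E. coli BL21-CodonPlus before Ni–NTA purification. Binding to a double-stranded custom Agilent array was carried out with 200 nM protein at 25 °C for 1 h in PBS, 2% BSA, salmon testes DNA and 50 µM zinc acetate. The binding signal is per-feature fluorescence intensity, in arbitrary units, on an Axon 4000B scanner.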
row,Sequence,binding signal
1,GCAGCTGACAGATGGAGGGATGTTCAGGATGTCCGGAGAACGGAGTCACCTAGTGCAG,3250 fluorescence intensity (a.u.)
2,TTACTCGTCAATCCACCGATTACAGCTATCTCAAACGGAGCGGAGTCACCTAGTGCAG,8630 fluorescence intensity (a.u.)
3,ATGTAAATCAATTGTTTAGTGTTGGATCTATAAGCAACATCGGAGTCACCTAGTGCAG,4370 fluorescence intensity (a.u.)
4,TTTGGTTGAAATTGAAACGATGTGATGGAAAAGTTGGAAGCGGAGTCACCTAGTGCAG,5010 fluorescence intensity (a.u.)
5,TCCTCAATTAATTGCTGATCCTAATGCAGAGTTTCAGGTGCGGAGTCACCTAGTGCAG,35500 fluorescence intensity (a.u.)
6,CCTTCGATTATTGGCACGGATTGTTTATCCAGGTAAGACTCGGAGTCACCTAGTGCAG,13300 fluorescence intensity (a.u.)
7,TTTGGTTGGATTGGATTGGATTGGATTGGCTGCTTCCCTGCGGAGTCACCTAGTGCAG,25000 fluorescence intensity (a.u.)
8,AAACCCTTAATTGCTCATGATTTTGCCATTATAATATAGGCGGAGTCACCTAGTGCAG,44600 fluorescence intensity (a.u.)
9,GTAGATAATTAAATCGGATTAGCATTAGATAATCAAGCAACGGAGTCACCTAGTGCAG,37000 fluorescence intensity (a.u.)
10,CCGACCCGTTGGATTGATAAAACCAACTGCTTCCCGCTCCCGGAGTCACCTAGTGCAG,6190 fluorescence intensity (a.u.)
11,TGGTCCTTTACATTGCAATTAATTTGTTTGGAATTTATTACGGAGTCACCTAGTGCAG,8240 fluorescence intensity (a.u.)
12,CCTTAATTTTCAGTGTTAGTAATTTTCATTAACTAATTCTCGGAGTCACCTAGTGCAG,16200 fluorescence intensity (a.u.)
13,TACATACAAGTTACAGTGTAATTACACTACGATTGTACTACGGAGTCACCTAGTGCAG,3630 fluorescence intensity (a.u.)
14,GTTGAAGGATCTGGATGATTAGACGAGCGATGGATCAGGTCGGAGTCACCTAGTGCAG,3720 fluorescence intensity (a.u.)
15,CTTATGATTTTATTTAACCTGGTTTTGAAAGACAGGGGTTCGGAGTCACCTAGTGCAG,18100 fluorescence intensity (a.u.)
16,ATATCAATTAATGCTTCAAGATTAGCACCCATATTATATGCGGAGTCACCTAGTGCAG,35100 fluorescence intensity (a.u.)
17,TTGATCATGATGATATTTAATTTGTTTAGATCACACACTACGGAGTCACCTAGTGCAG,10200 fluorescence intensity (a.u.)
18,CTCGTTAGATTTTGATCAATGATTAGTCCAAATTATACATCGGAGTCACCTAGTGCAG,15200 fluorescence intensity (a.u.)
19,CCCCATCGTCACTTATAATTTATGAATAAAACTTTTAGATCGGAGTCACCTAGTGCAG,4840 fluorescence intensity (a.u.)
20,ATGATTAATTATTATTTTAGTGATATGCGATATACTCGTGCGGAGTCACCTAGTGCAG,65000 fluorescence intensity (a.u.)
21,ACTGCTAATTAACCCTCTATAAATGCATGCCTCTCACCACCGGAGTCACCTAGTGCAG,30400 fluorescence intensity (a.u.)
22,TGTGATTAAATGATTCCTCCAGTGCTATATGCCTATATAACGGAGTCACCTAGTGCAG,17500 fluorescence intensity (a.u.)
23,GATTAAGATTTTATCCGATTGATGATGCGCCGTAGCAGTGCGGAGTCACCTAGTGCAG,8650 fluorescence intensity (a.u.)
24,AAACTTCATTTAGTAGATTGATTTTCTTAACCGAATATAGCGGAGTCACCTAGTGCAG,9560 fluorescence intensity (a.u.)

row,Sequence,binding signal
1,GAACCTTTTGATTGATTCTCGTCCTACACGCTTGAAGGCGCGGAGTCACCTAGTGCAG,38200 fluorescence intensity (a.u.)
2,GAGATATAATTGATTAGAGTTACTTTCAATCTTTTCCGTGCGGAGTCACCTAGTGCAG,62000 fluorescence intensity (a.u.)
3,GATAAATTAATAAAATTATCAAAATTTTATGATTGGTTTACGGAGTCACCTAGTGCAG,54900 fluorescence intensity (a.u.)
4,ATATTGATTAGGCTCTCGGCTCTCTATTTAACCAACTGAACGGAGTCACCTAGTGCAG,34300 fluorescence intensity (a.u.)
5,CTAAAATTGGAGACGTCACTACAAACGTACGCACTCTTTGCGGAGTCACCTAGTGCAG,6760 fluorescence intensity (a.u.)
6,ACTGAACAAATTGAGCATGGTGTATATGTCACATTTTCTACGGAGTCACCTAGTGCAG,6220 fluorescence intensity (a.u.)
7,GATAATTGACAAGATTGAACCATATGTGATGTATTATTTCCGGAGTCACCTAGTGCAG,53200 fluorescence intensity (a.u.)
8,ATTAGATTGACTATAGATGAATTGAAGACAGTAGTGGGCTCGGAGTCACCTAGTGCAG,49500 fluorescence intensity (a.u.)
9,TATGAATTGACTATTATATTGGCTATGGATGATTTGTAGTCGGAGTCACCTAGTGCAG,30100 fluorescence intensity (a.u.)
10,CCGGATTTCAGTTATTTCCTAATTGCATTTCTATATGGACCGGAGTCACCTAGTGCAG,9320 fluorescence intensity (a.u.)
11,TCGTAAATTAATTATTAATAATATACTAATGGTATCCCCACGGAGTCACCTAGTGCAG,53900 fluorescence intensity (a.u.)
12,CCAAACAATTTCAGTTTCATCTAAATTGGAGTGGAGCTGGCGGAGTCACCTAGTGCAG,11400 fluorescence intensity (a.u.)
13,CCATTAATTAATTAACCTGCAGCCTCAATTATTTGGTCTCCGGAGTCACCTAGTGCAG,57600 fluorescence intensity (a.u.)
14,TAAGATAAATTAATTGGTAACCTTGTATGTCCATAAGGGTCGGAGTCACCTAGTGCAG,45400 fluorescence intensity (a.u.)
15,ATTAATTGATTGGATTGGTTGTGTGCATTATTTCATCTAACGGAGTCACCTAGTGCAG,65200 fluorescence intensity (a.u.)
16,CTAATTGATTAGTAAACTATTTATATAGGACTGTTGTTTTCGGAGTCACCTAGTGCAG,58300 fluorescence intensity (a.u.)
17,GGGAGTAATTGAATATGCCTTTTGGGCTGCCATCTGCCCACGGAGTCACCTAGTGCAG,26800 fluorescence intensity (a.u.)
18,GCACCGTTGATGAAATTGCCGTTAGAATTTCGATCATCCCCGGAGTCACCTAGTGCAG,4810 fluorescence intensity (a.u.)
19,ATGTAATTTCACCATAACTATATATTATAATAAGATAAGTCGGAGTCACCTAGTGCAG,8720 fluorescence intensity (a.u.)
20,CCAAATTTGGTAATTTAGAATTTGAACTAGCGTGAGAAAACGGAGTCACCTAGTGCAG,19800 fluorescence intensity (a.u.)
21,AATATATTGACATTGATATCTTATAAAGAGCCTATAGATACGGAGTCACCTAGTGCAG,5820 fluorescence intensity (a.u.)
22,AGCTCTATAATTTTACAATTTAAAATTATATTATATAAAGCGGAGTCACCTAGTGCAG,20400 fluorescence intensity (a.u.)
23,AGATGCTGATTGGTTGCGAACTATCTGTTCAATTTGCATCCGGAGTCACCTAGTGCAG,46300 fluorescence intensity (a.u.)
